This is part of a sample that, as a whole, favours compounds with a hit. Of some 79,000 tested, about 15% had one in any assay. Active and inactive are the calls of the source. Rule as the data show it: active = growth inhibition above about 70%; inactive = the rest.
What was measured:
[1] = NCI Yeast Anticancer Drug Screen. Data for the mlh1 strain (AID 171);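 also: 0% = growth of vehicle-treated control cultures of the same strain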; settings: S. cerevisiae mlh1 strain growth inhibition, active compounds read high
In short: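 Steps: expose the defined-mutant yeast strain to compound; expose a parallel culture to vehicle; measure growth; express compound effect as inhibition relative to the vehicle culture.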

[2] = NCI Yeast Anticancer Drug Screen. Data for the sgs1 strain (AID 173);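 also: 0% = growth of vehicle-only control cultures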; settings: S. cerevisiae sgs1 mutant, active compounds read high
In short: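 Treat defined-mutant yeast with compound; measure growth; calculate inhibition relative to vehicle-treated cells.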

[3] = NCI Yeast Anticancer Drug Screen. Data for the mlh1 rad18 strain (AID 175); settings: S. cerevisiae mlh1 rad18 strain growth inhibition, active compounds read high
In short: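 Test agents were incubated with a yeast strain of defined genotype (DNA damage repair defect). Inhibition of growth was derived by comparison with vehicle-exposed cultures.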

[4] = NCI Yeast Anticancer Drug Screen. Data for the rad18 strain (AID 177); settings: S. cerevisiae rad18 mutant growth inhibition, active compounds read high
In short: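 A genetically defined yeast mutant impaired in DNA damage repair was treated with test compounds, then its growth was measured against cultures receiving vehicle alone.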

[5] = NCI Yeast Anticancer Drug Screen. Data for the rad52 strain (AID 147);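 also: 0% = growth of vehicle-treated control cultures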; settings: S. cerevisiae rad52 mutant growth inhibition, active compounds read high
In short: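 Screen used a yeast mutant impaired in DNA repair. After compound exposure, growth was measured. Values reflect inhibition compared with vehicle-treated cells.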

[6] = NCI Yeast Anticancer Drug Screen. Data for the wt1 strain (AID 149);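 also: 0% = growth of vehicle-treated wt1 cultures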; settings: S. cerevisiae wt1 strain (SPY 50644) growth inhibition, active compounds read high
In short: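 Growth inhibition read against vehicle controls after compound exposure of the wt1 yeast strain.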

[7] = NCI Yeast Anticancer Drug Screen. Data for the rad50EPP+ strain (AID 151);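 also: 0% = growth of vehicle-treated control cultures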; settings: S. cerevisiae rad50 mutant strain, active compounds read high
In short: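 Exposing the rad50EPP+ strain to each compound, growth was compared with vehicle-only cultures to give inhibition.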

[8] = NCI Yeast Anticancer Drug Screen. Data for the mgt1 strain (AID 153); settings: S. cerevisiae mgt1 mutant growth inhibition, active compounds read high
In short: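 Genetically defined yeast (mgt1) treated with compound; inhibition of growth expressed against vehicle-treated controls.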

[9] = NCI Yeast Anticancer Drug Screen. Data for the rad50 strain (AID 155);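 also: 0% = growth of vehicle-only cultures of the same strain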; settings: S. cerevisiae rad50 strain growth inhibition, active compounds read high
In short: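 Readout: growth inhibition relative to vehicle-treated cultures. Compound exposure was carried out in a genetically defined yeast strain deficient in DNA damage repair.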

[10] = NCI Yeast Anticancer Drug Screen. Data for the mec2-1 strain (AID 157); settings: S. cerevisiae mec2-1 strain, active compounds read high
In short: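 Readout is yeast growth inhibition, normalised to vehicle-treated controls, in the mec2-1 strain exposed to compound.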

[11] = NCI Yeast Anticancer Drug Screen. Data for the sgs1 mgt1 strain (AID 161);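 also: 0% = growth of cultures given vehicle only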; settings: S. cerevisiae sgs1 mgt1 strain, active compounds read high
In short: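 Growth of a repair-deficient yeast mutant was monitored after compound treatment and expressed as inhibition relative to vehicle-treated cultures.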

[12] = NCI Yeast Anticancer Drug Screen. Data for the CLN2oe strain (AID 163);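 also: 0% = growth of vehicle-only control cultures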; settings: S. cerevisiae CLN2oe strain, active compounds read high
In short: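 Values reflect how much compound exposure reduced yeast growth, referenced to vehicle-exposed cells. Assay organism is a strain with a defined genetic change affecting cell-cycle control.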

[13] = NCI Yeast Anticancer Drug Screen. Data for the cln2 rad14 strain (AID 165);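 also: 0% = growth equal to vehicle treated cultures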; settings: S. cerevisiae cln2 rad14 strain, active compounds read high
In short: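 Relative to vehicle controls, growth inhibition of compound-treated cln2 rad14 yeast was recorded.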

[14] = NCI Yeast Anticancer Drug Screen. Data for the bub3 strain (AID 167); settings: S. cerevisiae bub3 mutant strain, active compounds read high
In short: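 Readout: yeast growth inhibition, expressed relative to vehicle-only wells. The test organism is a mutant strain from a panel with lesions in DNA repair or checkpoint genes.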

[15] = NCI Yeast Anticancer Drug Screen. Data for the rad14 strain (AID 159);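 also: 0% = growth of vehicle-treated control cultures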; settings: S. cerevisiae rad14 strain growth inhibition, active compounds read high
In short: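 Growth inhibition vs vehicle controls; genetically altered yeast strain (DNA damage repair defect) treated with test compounds.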

[16] = NCI Yeast Anticancer Drug Screen. Data for the wt2 strain (AID 169);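 also: 0% = growth of vehicle-treated yeast cultures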; settings: S. cerevisiae wt2 strain growth inhibition, active compounds read high
In short: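 Values express reduction in yeast growth under compound treatment, referenced to vehicle-treated cells.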

[17] = at 5.0 µM (retest, dose inferred, filed as 0.5)
[18] = at 50.0 µM (retest, dose inferred, filed as 5.0)

Measured: growth inhibition

CN(C)c1nc2sc3c(c2c(=O)o1)CCCC3
inactive: [1]; at 1.2 µM -3% | [1]; at 3.7 µM -4% | [1]; at 11.0 µM -2% | [1]; at 33.0 µM 26% | [1]; at 100.0 µM 31% | [2]; at 1.2 µM -3% | [2]; at 3.7 µM -4% | [2]; at 11.0 µM -1% | [2]; at 33.0 µM 19% | [2]; at 100.0 µM 36% | [3]; [17] -9% | [3]; at 50.0 µM 50.6% | [4]; at 1.2 µM 0% | [4]; at 3.7 µM 1% | [4]; at 11.0 µM 3% | [4]; at 33.0 µM 18% | [4]; at 100.0 µM 48%
active: [3]; [18] 90%

Cn1c2ccccc2c(=O)c2cc(NC(=O)CCCCC(=O)Nc3ccc4c(c3)c(=O)c3ccccc3n4C)ccc21
active: [5]; at 33.0 µM 76% | [5]; at 100.0 µM 87% | [7]; at 100.0 µM 80% | [9]; at 33.0 µM 76% | [9]; [18] 82% | [9]; at 50.0 µM 80.5% | [9]; at 100.0 µM 78% | [4]; at 100.0 µM 79%
inactive: [5]; at 1.2 µM 0% | [5]; at 3.7 µM 6% | [5]; at 11.0 µM 35% | [6]; at 1.2 µM 4% | [6]; at 3.7 µM -4% | [6]; at 11.0 µM -1% | [6]; at 33.0 µM 4% | [6]; at 100.0 µM 20% | [7]; at 1.2 µM -1% | [7]; at 3.7 µM 4% | [7]; at 11.0 µM 14% | [7]; at 33.0 µM 55% | [8]; at 1.2 µM 1% | [8]; at 3.7 µM 6% | [8]; at 11.0 µM -9% | [8]; at 33.0 µM -3% | [8]; at 100.0 µM 46% | [9]; at 1.2 µM 0% | [9]; at 3.7 µM 11% | [9]; [17] 9% | [9]; at 11.0 µM 41% | [10]; at 1.2 µM -5% | [10]; at 3.7 µM -2% | [10]; [17] -7% | [10]; at 11.0 µM 2% | [10]; at 33.0 µM 13% | [10]; [18] 6% | [10]; at 50.0 µM 12.4% | [10]; at 100.0 µM 47% | [11]; [17] -4% | [11]; [18] 16% | [11]; at 50.0 µM -1.45% | [12]; at 1.2 µM -6% | [12]; at 3.7 µM -4% | [12]; at 11.0 µM -8% | [12]; at 33.0 µM 3% | [12]; at 100.0 µM 27% | [13]; [17] -1% | [13]; [18] 5% | [13]; at 50.0 µM -12.1% | [14]; at 1.2 µM -4% | [14]; at 3.7 µM -5% | [14]; [17] 1% | [14]; at 11.0 µM -5% | [14]; at 33.0 µM -3% | [14]; [18] 10% | [14]; at 50.0 µM -22.2% | [14]; at 100.0 µM 19% | [1]; at 1.2 µM 0% | [1]; at 3.7 µM 2% | [1]; at 11.0 µM 3% | [1]; at 33.0 µM 24% | [1]; at 100.0 µM 66% | [2]; at 1.2 µM -5% | [2]; at 3.7 µM -6% | [2]; at 11.0 µM -6% | [2]; at 33.0 µM 4% | [2]; at 100.0 µM 49% | [3]; [17] 9% | [3]; [18] 9% | [3]; at 50.0 µM 62.8% | [4]; at 1.2 µM 1% | [4]; at 3.7 µM 0% | [4]; at 11.0 µM 3% | [4]; at 33.0 µM 49%

C[Si](C)(C)CNC(=O)OCc1ccccc1
active: [14]; at 33.0 µM 83% | [14]; [18] 93% | [14]; at 50.0 µM 93.5% | [14]; at 100.0 µM 94%
inactive: [5]; at 1.2 µM -1% | [5]; at 3.7 µM -4% | [5]; at 11.0 µM 6% | [5]; at 33.0 µM 2% | [5]; at 100.0 µM 16% | [6]; at 1.2 µM 2% | [6]; at 3.7 µM -2% | [6]; at 11.0 µM -3% | [6]; at 33.0 µM -4% | [6]; at 100.0 µM -3% | [7]; at 1.2 µM 1% | [7]; at 3.7 µM -1% | [7]; at 11.0 µM 10% | [7]; at 33.0 µM 21% | [7]; at 100.0 µM 41% | [9]; at 1.2 µM 1% | [9]; at 3.7 µM -10% | [9]; [17] -1% | [9]; at 11.0 µM 1% | [9]; at 33.0 µM 19% | [9]; [18] -8% | [9]; at 50.0 µM 37.1% | [9]; at 100.0 µM 56% | [10]; at 1.2 µM -2% | [10]; at 3.7 µM -3% | [10]; [17] -1% | [10]; at 11.0 µM 1% | [10]; at 33.0 µM 1% | [10]; [18] 32% | [10]; at 50.0 µM 21.9% | [10]; at 100.0 µM 11% | [15]; at 1.2 µM -1% | [15]; at 3.7 µM -1% | [15]; at 11.0 µM 0% | [15]; at 33.0 µM 0% | [15]; at 100.0 µM 6% | [11]; [17] -8% | [11]; [18] -13% | [11]; at 50.0 µM 4.25% | [12]; at 1.2 µM -3% | [12]; at 3.7 µM -3% | [12]; at 11.0 µM 7% | [12]; at 33.0 µM 4% | [12]; at 100.0 µM 5% | [13]; [17] 14% | [13]; [18] 20% | [13]; at 50.0 µM -22.8% | [14]; at 1.2 µM 4% | [14]; at 3.7 µM 15% | [14]; [17] 6% | [14]; at 11.0 µM 35% | [16]; at 1.2 µM -1% | [16]; at 3.7 µM -1% | [16]; at 11.0 µM -1% | [16]; at 33.0 µM 0% | [16]; at 100.0 µM 3% | [1]; at 1.2 µM 3% | [1]; at 3.7 µM -7% | [1]; at 11.0 µM 4% | [1]; at 33.0 µM 18% | [1]; at 100.0 µM 38% | [2]; at 1.2 µM 1% | [2]; at 3.7 µM -1% | [2]; at 11.0 µM 1% | [2]; at 33.0 µM 1% | [2]; at 100.0 µM 4% | [3]; [17] -14% | [3]; [18] -1% | [3]; at 50.0 µM 7.5% | [4]; at 1.2 µM -3% | [4]; at 3.7 µM -2% | [4]; at 11.0 µM 8% | [4]; at 33.0 µM 17% | [4]; at 100.0 µM 49%

Reference: PubChem BioAssay (NCI)
